The record followed here is PubChem BioAssay (NCI).

Compounds without any hit were thinned out: in the full panel of roughly 83,000, 20% have a hit.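 Step 1: grow cells in 96-well plates. Step 2: add test compound at a single concentration. Step 3: incubate 48 h. Step 4: record percent growth.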 Unmarked numbers belong to inactive results. Active and inactive are the calls of the source. The calls were made as follows: active = growth percent below 10; inactive = the rest.

Test systems include HCT-15 colon; HT29 colon; SNB-75 CNS; SNB-19 CNS; U251 CNS; PC-3 prostate; SK-MEL-5 melanoma; UACC-62 melanoma; LOX IMVI melanoma; SK-MEL-28 melanoma.
What all share (assay): NCI-60 one-dose screen, 48 h (100 = growth as untreated, 0 = no growth, -100 = all killed)
What all share (conditions): 10 µM

Regarding `CCNC(=S)NN`, the growth was 86.1% in the assay on HCT-15 colon; 56.2% with HT29 colon; 77% in the assay with SNB-75 CNS; 97.2% in the assay on SNB-19 CNS; 87.2% with U251 CNS; 60.7% with PC-3 prostate. In addition, the growth in the assay with SK-MEL-5 melanoma is 102%; in the assay on UACC-62 melanoma it was 99.2%; with LOX IMVI melanoma, 96.8%; in the assay with SK-MEL-28 melanoma, 107%.
Consider `CCOC(=O)c1cc2c(n1Cc1cc(OC)cc(OC)c1)-c1oncc1CC2`, for which the growth in the assay on HCT-15 colon is 21.9%; in the assay with HT29 colon, 5.66% (active); with SNB-75 CNS, -0.349% (active); in the assay on SNB-19 CNS it was 38.7%; with U251 CNS, 23.5%; with PC-3 prostate, 27.4%. In addition, the growth is 24.6% with SK-MEL-5 melanoma, 40.3% with UACC-62 melanoma, 49.5% with LOX IMVI melanoma and 33.8% in the assay on SK-MEL-28 melanoma.
`CCCCOCC(=O)NC(NP(=O)(N(C)C)N(C)C)C(Cl)(Cl)Cl` (stereo not given): the growth was 140% with HCT-15 colon; 122% in the assay on HT29 colon; 106% in the assay with SNB-75 CNS; 107% in the assay with SNB-19 CNS; 120% in the assay with U251 CNS; 113% in the assay with PC-3 prostate. In addition, the growth in the assay with SK-MEL-5 melanoma is 118%; in the assay with UACC-62 melanoma it was 103%; with LOX IMVI melanoma, 110%; in the assay on SK-MEL-28 melanoma, 125%.
As to `N#Cc1ncc(-c2cc(F)ccc2F)c(NC2CCCCCC2)n1`, the growth with HCT-15 colon is 82.8%; in the assay on HT29 colon, 94.7%; in the assay with SNB-75 CNS it was 67.3%; in the assay with SNB-19 CNS, 64%; in the assay with U251 CNS it was 9.98% (active); with PC-3 prostate, 60.7%. For the same molecule, the growth is 84.9% in the assay with SK-MEL-5 melanoma, 60.9% with UACC-62 melanoma, 80.6% in the assay on LOX IMVI melanoma and 80.8% with SK-MEL-28 melanoma.
`COc1cc(CSc2nc3ccc(Cl)cc3c(=O)n2-c2ccccc2)cc(OC)c1OC`: the growth in the assay with HCT-15 colon is 52.5%; with HT29 colon, 67%; with SNB-75 CNS, 75.8%; in the assay on SNB-19 CNS it was 80.6%; with U251 CNS, 88.6%; in the assay on PC-3 prostate, 73.2%. For the same molecule, the figures for the growth with SK-MEL-5 melanoma, with UACC-62 melanoma and in the assay on SK-MEL-28 melanoma were 81.3%, 64.1% and 103%, respectively.
On to `CCN(CC)CCCOC(=O)Nc1ccccc1Cl`, for which the growth was 111% in the assay with HCT-15 colon; 103% in the assay with HT29 colon; 120% with SNB-75 CNS; 104% in the assay on SNB-19 CNS; 107% in the assay on U251 CNS; 96.1% with PC-3 prostate. Besides, the figures for the growth with SK-MEL-5 melanoma, with UACC-62 melanoma and in the assay on SK-MEL-28 melanoma were 105%, 109% and 116%, respectively.
As for `O=C(N/N=c1/ccoc2cccnc12)N1CCN(c2ncccn2)CC1`, the growth with HCT-15 colon was 24.9%; in the assay with HT29 colon it was 34.6%; in the assay with SNB-75 CNS, 70.7%; with SNB-19 CNS, 35%; in the assay on U251 CNS, 17.9%; in the assay on PC-3 prostate it was 26.2%. Also, the results for the growth in the assay on SK-MEL-5 melanoma, in the assay on UACC-62 melanoma and in the assay on SK-MEL-28 melanoma were -36.8% (active), 7.9% (active) and 48.4%, respectively.
For `COc1cc(OC)cc(-c2ccc(-c3ccc(C(=N)N)cn3)o2)c1`, the growth is 6.84% (active) in the assay with HCT-15 colon; -38.5% (active) in the assay on HT29 colon; -35.7% (active) in the assay with SNB-75 CNS; 33.3% in the assay on SNB-19 CNS; -80.9% (active) in the assay with U251 CNS; 31.4% in the assay with PC-3 prostate. The growth with SK-MEL-5 melanoma is -95.7% (active); in the assay with UACC-62 melanoma it was -89.7% (active); with SK-MEL-28 melanoma, -95.4% (active).
Regarding `O=C(Nc1ccc(Oc2ccc(Nc3nc4ccccc4s3)cc2)cc1)Nc1ccc(Cl)c(Cl)c1`, the growth was 20.7% in the assay on HCT-15 colon; 31.7% with HT29 colon; 44.1% in the assay with SNB-75 CNS; 27.1% with SNB-19 CNS; 29.5% in the assay on U251 CNS; 23.4% with PC-3 prostate. The figures for the growth in the assay with SK-MEL-5 melanoma, with UACC-62 melanoma and with SK-MEL-28 melanoma were 34.3%, 21.1% and 45.9%, respectively.
On to `COc1cc(C2C(C#N)=C(c3c[nH]c4ccccc34)Nc3nc(N)[nH]c(=O)c32)cc(OC)c1OC` (stereo not given), for which the growth with HCT-15 colon was 105%; with HT29 colon it was 107%; in the assay with SNB-75 CNS, 80%; with SNB-19 CNS it was 66.5%; with U251 CNS it was 73.6%; in the assay with PC-3 prostate it was 62.8%. The growth was 67.4% in the assay on SK-MEL-5 melanoma, 84.2% in the assay on UACC-62 melanoma and 56.2% in the assay with SK-MEL-28 melanoma.
On to `CCCCCC(=O)N1c2ccccc2NC2=C(C(=O)CC(c3ccc(OC)c(OC)c3)C2)C1c1ccc(C(F)(F)F)cc1` (stereo not given), for which the growth in the assay on HCT-15 colon is 60.6%; in the assay on HT29 colon, 88%; in the assay on SNB-75 CNS, 82.7%; in the assay with SNB-19 CNS it was 58.1%; in the assay on U251 CNS, 49.5%; in the assay on PC-3 prostate, 16.4%. The growth is 18.8% with SK-MEL-5 melanoma, 53.9% in the assay on UACC-62 melanoma and 86.7% with SK-MEL-28 melanoma.
For the molecule `COc1cc(OC)cc(N2CCN(C(=O)Nc3nc4cc(F)ccc4nc3OC)CC2)c1`, the growth in the assay with HCT-15 colon is 7.06% (active); in the assay with HT29 colon, 3.96% (active); with SNB-75 CNS it was 27.9%; with SNB-19 CNS, 28.7%; in the assay on U251 CNS, 17.5%; in the assay with PC-3 prostate, 22.4%. Further, the growth in the assay on SK-MEL-5 melanoma was -42.2% (active); in the assay on UACC-62 melanoma it was 47.9%; with LOX IMVI melanoma, 23.6%; with SK-MEL-28 melanoma, 77.1%.
For the molecule `CCN(CC)CCOC(=O)c1ccc(NC(=O)Nc2cccc(Cl)c2)cc1`, the growth in the assay on HCT-15 colon is 95.6%; in the assay on HT29 colon, 96.3%; with SNB-75 CNS, 81.8%; in the assay with SNB-19 CNS, 108%; with U251 CNS, 96.5%; in the assay on PC-3 prostate it was 94.7%. In addition, the growth with SK-MEL-5 melanoma is 101%; in the assay on UACC-62 melanoma it was 102%; in the assay with SK-MEL-28 melanoma, 106%.
Take `Cc1ccc(C2C=C(c3ccc(Cl)cc3)N=C3SC=CN32)c(Br)c1` (stereo not given): the growth in the assay with HCT-15 colon was 75.1%; with HT29 colon, 67.9%; in the assay with SNB-75 CNS, 75.5%; in the assay with SNB-19 CNS it was 74.2%; in the assay with U251 CNS, 60.3%; with PC-3 prostate it was 65.5%. The growth is 84.8% in the assay on SK-MEL-5 melanoma, 83.3% in the assay with UACC-62 melanoma and 105% in the assay with SK-MEL-28 melanoma.
As for `CCc1nn2c(-c3ccccc3)c(-c3cc(OC)c(OC)c(OC)c3)nc2s1`, the growth in the assay on HCT-15 colon was 72.9%; in the assay on HT29 colon it was 74.5%; with SNB-75 CNS, 45.9%; in the assay with SNB-19 CNS it was 85.3%; in the assay with U251 CNS, 98.8%; in the assay with PC-3 prostate, 71.4%. Moreover, the growth was 71.9% in the assay with SK-MEL-5 melanoma, 71.8% with UACC-62 melanoma and 29.5% in the assay with SK-MEL-28 melanoma.
